# Data reported in PubChem BioAssay AID651812 (National Center for Advancing Translational Sciences (NCATS), 2012).
# Out of some 2,100 compounds screened, about 650 (31%) were called active. Roughly 16% stayed inconclusive and do not appear here. Some of the results follow. A number with no mark means an inactive call. Calls come from the whole dose curve; as a rule, active = well fitted inhibition curve with a large enough effect; inconclusive = small, poorly fitted or top-dose-only effect; inactive = flat fitted curve, though single readings scatter.
# Assay: qHTS for inhibitors of Vif-A3G interactions: Cherry picks; note: nearly all actives have a fitted effect of over 80% in size; for activity, negative = fluorescence increase: % of control where 0% means no effect
# Conditions: HeLa A3G-eYFP + Vif (tagged APOBEC3G with the HIV-1 protein that degrades it), 24 h; Potency: eYFP fluorescence increase; series mostly up to 36.9 µM; activity, negative = fluorescence increase: at the top concentration
# Method in brief: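 HeLa cells stably expressing A3G-eYFP and Vif, cultured overnight then exposed to compounds at several concentrations for 24 hours at 37 C, 5% CO2; cellular yellow fluorescence (488 nm ex, 500-530 nm em) imaged on Acumen, MG132 positive control.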
# Potency is the fitted concentration of half-maximal effect.
SMILES,Potency,"activity, negative = fluorescence increase"
CCn1c(/C=C/c2ccc([N+](=O)[O-])o2)nc2ccccc2c1=O,11.6 µM (active),
COc1ccccc1N1C(=O)C2C(C(=O)c3ccccc3)=NN(c3ccc(C)cc3)C2C1=O (stereo not given),,-26.3%
O=S(=O)(Nc1nc2n(n1)C(c1ccccc1)C=C(c1ccc(Cl)cc1)N2)c1ccccc1 (stereo not given),18.4 µM (active),
O=C(C[n+]1cccc2cc(Cl)ccc21)c1ccc2ccccc2c1,23.1 µM (active),
C/C(=N/Nc1ccc([N+](=O)[O-])cc1)c1c[nH]c2ccccc12,8.2 µM (active),
N#Cc1c(C(F)(F)F)cc(-c2ccco2)nc1SCc1ccccn1,16.4 µM (active),
C/C(=N\NC(=O)c1c(Cl)c(C)nn1C)c1ccc(NC(=O)C2CCC2)cc1,,-3.25%
C1=Cc2ccccc2/C1=C\c1cc2c3c(c1)CCCN3CCC2,18.4 µM (active),
Cc1ccc(NC2=C(Cl)C(=O)N(C3CCCCC3)C2=O)cc1,,-1.75% [at 46.1 µM]
CN(C)S(=O)(=O)c1ccc2c(c1)/C(=C/c1cc3c([nH]1)CCCC3)C(=O)N2,2.23 µM (active),
CCOC(=O)CSC1=C(C#N)C(c2ccc(C)s2)CC(=O)N1 (stereo not given),,-2.09%
Cn1cccc1/C=C1\SC(=O)N(c2ccc(O)cc2)C1=O,20.6 µM (active),
COc1cccc(/C(O)=C/c2nc3ccc(C(=O)NCCc4ccc(Cl)cc4)cc3[nH]c2=O)c1,16.4 µM (active),
CN(C)c1ccc(/C=C2\NC(=S)N(Cc3ccccc3)C2=O)cc1,9.94 µM (active),
COc1ccc(NC(=O)C2Cc3c(-c4cccc(C(C)=O)c4)ccnc3O2)cc1 (stereo not given),,-8.31%
COC(=O)CCS(=O)(=O)c1nc(-c2ccccc2)cc(C(F)(F)F)n1,,-2.39%
O=S(=O)(Nc1ccc(C(O)(C(F)(F)F)C(F)(F)F)cc1)c1ccc(Cl)c2nonc12,,-7.19%
CCOC(=O)c1ccc(NC(=O)Cn2ncc(Cl)c(Cl)c2=O)cc1,,0.447%
Brc1ccc2c(c1)C(c1cccnc1)=NNC(c1cccs1)=N2,,-2.51%
S=c1[nH]nc(-c2cccnc2)n1/N=C/C(Cl)=C\c1ccccc1,,-14.4%
COc1ccc(OC)c(-c2cc(-c3cccnc3)nc(N)c2C#N)c1,,-1.36%
CCOC(=O)c1cccc(NC(=O)N2CC=C(c3c[nH]c4ccccc34)CC2)c1,,3.24% [at 46.1 µM]
COc1ccc(COc2cc(-c3cccc(OC)c3)nc3ccc(NC(=O)c4ccc(OC)cc4)cc23)cc1,,-7.32%
C[C@]1(O)CC(=O)C=C[C@H]1Nc1ccccc1,,3.1%
CC(/C=N/NC(=O)c1cc(-c2ccccc2)nc2ccccc12)=C\c1ccco1,,-8.64%
Cc1[nH]c2ccccc2c1/C=N/Nc1ccc([N+](=O)[O-])cc1,13 µM (active),
COc1ccc(C(=O)Nc2sc3c(c2C#N)CCN(C(C)=O)C3)cc1,,-8.58%

SMILES,Potency,"activity, negative = fluorescence increase"
COc1ccc(C(=O)N/N=C/c2cc(Br)ccc2O)cc1OC,,0.135% [at 46.1 µM]
Cc1ccc(O)c(Nc2c3ccccc3nc3ccccc23)c1,,-3.08% [at 46.1 µM]
Cc1cc(NC(=O)c2ccco2)cc(-c2nc3cc(Cl)ccc3o2)c1O,18.4 µM (active),
COc1ccc(NC(=O)C2Cc3c(-c4cccc(NC(C)=O)c4)ccnc3O2)cn1 (stereo not given),,-12.3%
CN1C(=S)N(c2cccnc2)C(=O)/C1=C\c1ccc(N(C)C)cc1,15.8 µM (active),
Cc1ccc(C)c(Cn2c(=O)n(CCCC(=O)NCc3ccco3)c(=O)c3sccc32)c1,,-1.81%
Cc1ccc(N/C(N)=N/c2nc(CSc3nnc(C)s3)cc(=O)[nH]2)c(C)c1,,-3.92%
CC(=O)c1cccc(-c2ccnc3c2CC(C(=O)Nc2cccc(NS(C)(=O)=O)c2)O3)c1 (stereo not given),,-7.08%
COc1ccc(-c2cc(NC=O)c3ncc(-c4ccc(C(C)=O)cc4)n3c2)cc1OC,,1.8%
CC(=O)Nc1cccc(-c2ccnc3c2CC(C(=O)Nc2cccc(N(C)C)c2)O3)c1 (stereo not given),,-3.68%
COc1ccc(Cl)cc1NC(=O)CN(C)CC(=O)Nc1ccccc1N1CCOCC1,,-10.8%
CSC1=NC(C(Cl)(Cl)Cl)N=C(c2ccccc2)N1 (stereo not given),,-0.698%
CC(C)(C)C(=O)Nc1sc2c(c1C#N)CCN(Cc1ccccc1)C2,,-0.815% [at 46.1 µM]
N#CC(C(=O)NCc1ccccc1)c1nc2ccccc2nc1N1CCCC1 (stereo not given),18.4 µM (active),
COC(=O)c1ccc(Nc2c([N+](=O)[O-])ccc3nonc23)cc1,20.6 µM (active),
O=C1N/C(=C\c2ccccc2)c2ccccc21,,-6.2%
COc1ccccc1/C=C/C=N/NC(=O)c1cc(-c2ccc(C)o2)[nH]n1,,-6.92%
CN[C@H]1CCc2cc(OC)c(OC)c(OC)c2-c2ccc(N(C)CC(OC)OC)c(=O)cc21,,-9.29%
COc1ccc(NC2=CC(=O)CC(c3ccccc3)C2)c(OC)c1 (stereo not given),,0.141%
C=C(C(=O)c1ccccc1)C(NC(C)(C)C)c1ccccc1 (stereo not given),,4.2%
Cc1cc(C)c(/C=C2\C(=O)Nc3ccccc32)[nH]1,18.4 µM (active),
CN(C)c1ccc(/C=C/c2cnnc3ccccc23)cc1,20.6 µM (active),
S=C(Nc1ccccc1)N1CCn2c1nc1ccccc12,,-1.43%
O=C1NC(c2ccc(Br)cc2)Nc2ccccc21 (stereo not given),,-8.49%
COc1ccc(N2CC(C(=O)N/N=C/c3ccc(C)cc3)CC2=O)cc1 (stereo not given),,-12.6%
CC(C)NC(=S)N/N=C/c1sc(N2CCCCC2)nc1-c1cccs1,23.1 µM (active),
COc1ccc(C(=O)N/N=C/c2ccccc2OC(=O)c2ccccc2)cc1,,-1.22%

SMILES,Potency,"activity, negative = fluorescence increase"
C=CCn1cc(/C=C/c2cc[n+](C)cc2)c2ccccc21,7.04 µM (active),
COc1ccc(/C=N/NC(=O)c2cc(OC)c(OC)c(OC)c2)cc1CN1CCc2cc(OC)c(OC)cc2C1C (stereo not given),,-2.3%
O=C1CC(c2ccccc2)Cc2[nH]c(=O)c(-c3nc(-c4cccc(Cl)c4)cs3)cc21 (stereo not given),,-19.9% [at 46.1 µM]
Cc1cc(C)nc(-n2nc(C)cc2NC(=O)c2ccc(F)cc2F)n1,,4.33% [at 46.1 µM]
Cc1sc2ncnc(N=Nc3c(O)[nH]c4ccccc34)c2c1C,16.4 µM (active),
COc1ccc(/C=c2\s/c(=C/C(=O)c3ccc(C)cc3)[nH]c2=O)c(OC)c1,20.6 µM (active),
Cc1ccc(CNC(=O)c2cccc3c2C(=O)c2ccc(N4CCC(C)CC4)cc2S3(=O)=O)cc1,20.6 µM (active),
CCN1C/C(=C/c2cccc([N+](=O)[O-])c2)C(=O)/C(=C/c2cccc([N+](=O)[O-])c2)C1,,-1.75%
O=C(CSc1nc(-c2ccco2)cc(C(F)(F)F)n1)Nc1cccnc1,,1.16%
CC[n+]1ccc(/C=C2\Sc3ccccc3N2CCCS(=O)(=O)[O-])c2ccccc21,20.6 µM (active),
O=C(Cn1ncc(Cl)c(Cl)c1=O)NC(=O)NC1CCCCC1,,0.0571%
COc1cccc(/C(O)=C/c2nc3ccc(C(=O)NCCc4cccc(C)c4)cc3[nH]c2=O)c1,11.6 µM (active),
CC1(C(=O)NCc2ccco2)Cc2c(-c3ccc(C(N)=O)cc3)ccnc2O1 (stereo not given),,-4.41%
Cc1ccc2nc(/C(C#N)=C/c3ccc(-c4cccc(Cl)c4)o3)[nH]c2c1,6.51 µM (active),
CCOC(=O)N1CCN(c2c(NCc3ccc(F)cc3)c(=O)c2=O)CC1,,-9.92%
COc1ccc(C(=O)NC(=S)NCc2cccnc2)cc1Cl,,10.5% [at 46.1 µM]
COc1cc2c(cc1OC)C(C)N(C(=O)c1cc(C)on1)CC2 (stereo not given),,-1.83%
O=C(c1[nH]c(C(F)(F)F)nc1-c1ccccc1)N1CCN(c2ccccc2)CC1,,-8.65%
O=C(N/N=C/c1ccc2c(c1)OCO2)c1cc(-c2ccncc2)nc2ccccc12,,-7.14%
COc1ccc2c(c1)/C(=C/c1cc(OC)c(OC)c(OC)c1)C(=O)N2,,-0.665%
C#CCSc1nc(-c2cccs2)ccc1C#N,8.2 µM (active),
C=CCNc1nc(-c2ccccc2)c(C(=O)OCC)cc1C#N,,-3.17%
Cc1ccc(C(=O)Nc2sc(Cc3ccc4c(c3)OCO4)c(C)c2C(N)=O)cc1,,-26.3% [at 46.1 µM]
Cc1ccccc1NC(=O)CSc1nc2cc3c(cc2cc1C)CCC3,,-2.42%
O=C(Cn1ncc(Cl)c(Cl)c1=O)N1CCN(S(=O)(=O)c2ccc3ccccc3c2)CC1,,-4.68%
COC(=O)c1cc(NC(=O)c2ccccc2)c(=O)oc1/C=C/Nc1ccc(Oc2ccccc2)cc1,11.6 µM (active),
